Results from PMC7819943, “Rice protein-binding microarrays: a tool to detect cis-acting elements near promoter regions in rice”.
In all, about 68,000 sequences were measured (“fluorescence intensity (a.u.)”: median about 9,100, highest 2% from about 16,000 on). Only a selection was taken, and the highest values are over-represented in it overall.

Molecular target: OsWRKY34 (Oryza sativa, UniProt Q0JBA9 1-250)
Assay: protein-binding microarray (RPBM); PBS, 2% BSA, 51.3 ng/ul salmon testes DNA, 50 uM zinc acetate, 200 nM TF, 25 C, 1 h; high values mean tight binding
Conditions: protein: recombinant; tags: N-terminal polyhistidine and DsRed monomer fusion (pET32a); label: CyDye5-dUTP incorporated in the synthesized complementary strand; 3' TTTTT single-stranded linker to array surface; dsDNA, one strand shown
In short: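 Binding signal is reported as fluorescence intensity per feature (arbitrary units) from an Axon 4000B scanner. Incubation used 200 nM of each Ni–NTA-purified, N-terminally polyhistidine- and DsRed-fused transcription factor from E. coli BL21-CodonPlus on a double-stranded custom Agilent array for 1 h at 25 °C, with 50 µM zinc acetate in the buffer, followed by washing.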

OsWRKY34, sequence (Q0JBA9 entry or part of it): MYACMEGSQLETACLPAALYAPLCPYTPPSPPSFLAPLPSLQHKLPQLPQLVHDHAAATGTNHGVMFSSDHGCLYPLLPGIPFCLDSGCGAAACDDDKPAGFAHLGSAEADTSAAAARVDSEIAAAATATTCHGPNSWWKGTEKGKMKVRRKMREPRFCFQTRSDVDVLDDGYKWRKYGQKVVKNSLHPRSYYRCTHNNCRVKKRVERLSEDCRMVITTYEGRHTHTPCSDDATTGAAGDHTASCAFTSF

**Q.** For “GACAATTACTTAGTCCTCACCTACCGTCGACCTCACACGTCGGAGTCACCTAGTGCAG”, which binding signal is on record?
**A.** 10200 fluorescence intensity (a.u.)

**Q.** “TCCCGATATCATATTATAACCCTTCTAGAAATCTAATGTTCGGAGTCACCTAGTGCAG” was tested. Which binding signal did it give?
**A.** 8160 fluorescence intensity (a.u.)

**Q.** For “GCTTTTGAGTTGACAGCCACCGTTTTTAACCAACGCGCGACGGAGTCACCTAGTGCAG”, which binding signal is on record?
**A.** 8140 fluorescence intensity (a.u.)

**Q.** How did the binding signal turn out when “AAGGTATGGTTCTTCATTCTTGTCATTTTCTTTTGCAGCACGGAGTCACCTAGTGCAG” was run?
**A.** 8220 fluorescence intensity (a.u.)

**Q.** Which binding signal does the source give for “GTTTGACATGCAGACTTGATTCTATCACCTATAGCATCTGCGGAGTCACCTAGTGCAG” here?
**A.** 28100 fluorescence intensity (a.u.)

**Q.** With “TTCTACAGGAGTATCATCATCTTTGTGTTCTGGCTCCTGTCGGAGTCACCTAGTGCAG” as the sequence, how does the binding signal read?
**A.** 9040 fluorescence intensity (a.u.)

**Q.** Which binding signal does the source give for “GCGATCTTCGCGGCTTCACCATCATACCTGCAACTGCAACCGGAGTCACCTAGTGCAG” here?
**A.** 8220 fluorescence intensity (a.u.)

**Q.** For “TCCCTCTCTCTCTCTCTCTTCGTTTCCGCGCGCGCGCGCGCGGAGTCACCTAGTGCAG”, which binding signal is on record?
**A.** 9340 fluorescence intensity (a.u.)

**Q.** For “GTGGGGTTTTCGATGGTGTTTCATTCTTTTTCTCAATGTACGGAGTCACCTAGTGCAG”, which binding signal is on record?
**A.** 20300 fluorescence intensity (a.u.)

**Q.** How did the binding signal turn out when “AATCTTTTATACATATAATCCCTCCGTTTCTAAATATTTACGGAGTCACCTAGTGCAG” was run?
**A.** 8110 fluorescence intensity (a.u.)

**Q.** “AAGATATTTTCAATGTATTTTTTTATTGTTGACTTTTAAACGGAGTCACCTAGTGCAG” was tested. Which binding signal did it give?
**A.** 9030 fluorescence intensity (a.u.)

**Q.** How did the binding signal turn out when “TTCCTCCGTTTTCTCCGTTCGTCTTCCTCCGCTTCCGAAGCGGAGTCACCTAGTGCAG” was run?
**A.** 18000 fluorescence intensity (a.u.)

**Q.** With “TTCATCGTAAACGTTACTTCTCGTTATAAATTGATTTTTTCGGAGTCACCTAGTGCAG” as the sequence, how does the binding signal read?
**A.** 10100 fluorescence intensity (a.u.)

**Q.** With “CGCTGCGCTGCCGGTCCATTTCTAGAAGCCCTCGCGCTCCCGGAGTCACCTAGTGCAG” as the sequence, how does the binding signal read?
**A.** 9130 fluorescence intensity (a.u.)

**Q.** “AGCCAGTTTTCTCCACCCTCGTTTTCCGCGCACATGTTTTCGGAGTCACCTAGTGCAG” was tested. Which binding signal did it give?
**A.** 17600 fluorescence intensity (a.u.)

**Q.** Which binding signal does the source give for “GGGTTTTCCACGTTAAATCTCGTGTCTTCTGTGTTTGATCCGGAGTCACCTAGTGCAG” here?
**A.** 12000 fluorescence intensity (a.u.)

**Q.** Which binding signal does the source give for “ATTTTTTATGGGTGTTTGGTTAGTGGGTGGGAGTGGGATACGGAGTCACCTAGTGCAG” here?
**A.** 12000 fluorescence intensity (a.u.)

**Q.** With “TCTTCTTCTTGTTGTTCTTGTTCTTTCTTCTTCCCCTTTTCGGAGTCACCTAGTGCAG” as the sequence, how does the binding signal read?
**A.** 18800 fluorescence intensity (a.u.)

**Q.** “TTATACTTTCTCTTTTTTTCACGTGTATATTTTCTAAACCCGGAGTCACCTAGTGCAG” was tested. Which binding signal did it give?
**A.** 9610 fluorescence intensity (a.u.)

**Q.** For “CGATGGCTGGAGGGGAGGCGGCGGCGCATCGTGGCGGGCGCGGAGTCACCTAGTGCAG”, which binding signal is on record?
**A.** 8030 fluorescence intensity (a.u.)

**Q.** With “AACCACTCGCTTCCAAACAATCCAAACCTTCCATGCCATTCGGAGTCACCTAGTGCAG” as the sequence, how does the binding signal read?
**A.** 64700 fluorescence intensity (a.u.)

**Q.** Which binding signal does the source give for “CCATTGTGTCATTCAGTTATTGTTACTTTCAGTTGTTCTACGGAGTCACCTAGTGCAG” here?
**A.** 12200 fluorescence intensity (a.u.)

**Q.** For “GACAACCTGGAGCCCGACGACGACGAGGGGATGGGGAGGGCGGAGTCACCTAGTGCAG”, which binding signal is on record?
**A.** 8810 fluorescence intensity (a.u.)

**Q.** “TAGATAGGGGATGTATAGGACAAGAGAGAACACATGCATTCGGAGTCACCTAGTGCAG” was tested. Which binding signal did it give?
**A.** 8690 fluorescence intensity (a.u.)

**Q.** How did the binding signal turn out when “TCTTCTGAGTTCTTGTGTTTTCATACGTGCCAATCAAATGCGGAGTCACCTAGTGCAG” was run?
**A.** 8310 fluorescence intensity (a.u.)

**Q.** For “GGTGGGTGTGTGCTTGTTTCGGCGTGTGATTTGGGCGGAGCGGAGTCACCTAGTGCAG”, which binding signal is on record?
**A.** 16500 fluorescence intensity (a.u.)

**Q.** With “ATACTCTTGGTTTATCTTTGATTTTGTATATCTTTTTATTCGGAGTCACCTAGTGCAG” as the sequence, how does the binding signal read?
**A.** 9720 fluorescence intensity (a.u.)

**Q.** Which binding signal does the source give for “GTTGATTTTTTTTAAATATGTTTGACCGTTCGTCTTATTCCGGAGTCACCTAGTGCAG” here?
**A.** 8600 fluorescence intensity (a.u.)

**Q.** With “GCTGCTGCTGCCGCCCGGCCGCCACCCGTGACCCGCGCCACGGAGTCACCTAGTGCAG” as the sequence, how does the binding signal read?
**A.** 8860 fluorescence intensity (a.u.)

**Q.** Which binding signal does the source give for “TTAGATTTTTCTTACAACCATTTGCATTGATTTTTTTTTTCGGAGTCACCTAGTGCAG” here?
**A.** 8960 fluorescence intensity (a.u.)

**Q.** With “GCCGCCACCGCAACCTACCGCCGCCGCGGCAAGCCCAAGCCGGAGTCACCTAGTGCAG” as the sequence, how does the binding signal read?
**A.** 8960 fluorescence intensity (a.u.)

**Q.** With “CCAATGATATGTGCCGAAGTTGTATTTATCGAGAGATATTCGGAGTCACCTAGTGCAG” as the sequence, how does the binding signal read?
**A.** 9850 fluorescence intensity (a.u.)

**Q.** How did the binding signal turn out when “GCTGCACAGCTAGTCAACACAAGCTAGTCAAACCGTTGACCGGAGTCACCTAGTGCAG” was run?
**A.** 19200 fluorescence intensity (a.u.)

**Q.** With “TTGGTGCTGTTGGTGCGTGGGTGGTGGTATAATTTTCTTTCGGAGTCACCTAGTGCAG” as the sequence, how does the binding signal read?
**A.** 11900 fluorescence intensity (a.u.)

**Q.** “GTACTGGCTTGGCTGGGTCGGGCTCGGGCTGGGCCATGAACGGAGTCACCTAGTGCAG” was tested. Which binding signal did it give?
**A.** 8340 fluorescence intensity (a.u.)

**Q.** How did the binding signal turn out when “ATACTCCCTCCGTTTCAAAATGTTTGACATCGTTGACTTTCGGAGTCACCTAGTGCAG” was run?
**A.** 9980 fluorescence intensity (a.u.)

**Q.** With “GGTTTGGTGGCGGAAAAGGTGGAGGCCTAGGTGGTGGTGGCGGAGTCACCTAGTGCAG” as the sequence, how does the binding signal read?
**A.** 8660 fluorescence intensity (a.u.)

**Q.** “CGGCGGGTGGGGCGGTGGCGGTGAGGGATGCGGTGGTGGCCGGAGTCACCTAGTGCAG” was tested. Which binding signal did it give?
**A.** 10700 fluorescence intensity (a.u.)

**Q.** “TAGCGTCGTTGACTTTTGAACACATTTTTATCATTTAAATCGGAGTCACCTAGTGCAG” was tested. Which binding signal did it give?
**A.** 22400 fluorescence intensity (a.u.)

**Q.** How did the binding signal turn out when “TCCTCTTTTTGCTGGCTTTCTGTTGACTGTTATTTTATTTCGGAGTCACCTAGTGCAG” was run?
**A.** 17100 fluorescence intensity (a.u.)

**Q.** With “TCCACGTTGACCACATCGCGTCACACCGTCCACGACTTTTCGGAGTCACCTAGTGCAG” as the sequence, how does the binding signal read?
**A.** 12700 fluorescence intensity (a.u.)

**Q.** How did the binding signal turn out when “GAATTCTTGTGTTCCAAGCATTTCGATTTGCTCCTCTCTTCGGAGTCACCTAGTGCAG” was run?
**A.** 9020 fluorescence intensity (a.u.)
